HCMV inh = human cytomegalovirus inhibition | HFF cells, HCMV-luciferase reporter, 72 h; stronger effect = lower value | actives 4.5% (n = 410,000) | activity change, negative = inhibition, % at 57.5 µM; in the data active = activity change below about -60%; inconclusive = no clear call, values can overlap the other calls; inactive = above about -39%
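Screen run at 2 compound doses on HFFs infected with reporter HCMV, MOI 1 PFU/cell. Luciferase activity from cell lysates at 72 h post infection gave inhibition relative to buffer-only and Salinomycin wells.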
Vaccinia Venus = inhibitors of vaccinia virus (Venus reporter) | Vaccinia virus Venus reporter expression, fluorescence | Potency, µM (titrated, usually from 36.5 µM), without a hit: at the highest dose activity change, negative = inhibition, usual class: inhibitors | actives 0.46% (n = 330,000); calls by dose curve; tested in A549 cells; also: potency is read from the fitted curve at half-maximal effect; nearly all actives have a fitted effect of over 30% in size
FMDV inh = antivirals against foot and mouth disease virus; FMDV antiviral cell-based qHTS; Potency, µM (titrated, usually from 57.9 µM), for the others: at the top dose activity change, negative = inhibition, usual class: inhibitors; AID 1159524; actives 1.2% (n = 410,000); calls by dose curve; tested in HEK293T cells; also: read-out not given here; potency is read from the fitted curve at half-maximal effect; nearly all actives have a fitted effect of over 45% in size
Sm TGR block = blocks Schistosoma mansoni thioredoxin glutathione reductase. purified TGR, DTNB reduction, TNB absorbance 405 nm. Q962Y6. AID 485364. actives 3% (n = 360,000). Potency, µM (series often up to 114 µM), for the others: at the top dose activity change, negative = inhibition, most hits filed as inhibitors; also: potency is read from the fitted curve at half-maximal effect; nearly all actives have a fitted effect of over 60% in size
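First, TGR (20 nM dispensed) and NADPH were mixed with compound. Second, a 15 min room-temperature incubation followed. Third, further NADPH and then DTNB were added to start the reaction. Finally, TNB absorbance was monitored kinetically.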
HCV inhibitor = HCV inhibition. Potency, µM (titrated, usually from 41.8 µM), inactives show top-dose activity change, negative = inhibition, hits mostly inhibitors. Huh7.5.1 HCVcc-Cre infection, luciferase reporter, 44 h. AID 651820. actives 3.4% (n = 340,000); also: potency is read from the fitted curve at half-maximal effect
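Luciferase read-out (15 sec integration) after a 15 min room-temperature substrate step quantifies HCVcc-Cre infection. Cells, 1,000 per well, had compound added 4 h post-plating, then virus at ~0.5 moi, and were cultured 44 h.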
VACV mCherry inh = vaccinia inhibition (mCherry reporter); Potency, µM (doses to about 36.5 µM), inactives show at the top dose activity change, negative = inhibition, actives largely listed as inhibitors; Vaccinia virus mCherry reporter infection, fluorescence; actives 0.63% (n = 310,000); calls by dose curve; tested in A549 cells; also: potency is read from the fitted curve at half-maximal effect; nearly all actives have a fitted effect of over 35% in size
* = called active by the depositor; i = inactive; ? = inconclusive; · = not tested or not shown. A selection: hits, their analogues and other compounds. The true share with any hit is near 9.3%. Unless noted, calls follow the shape of the dose curve; as a rule, active = well fitted curve in the direction sought with a large enough effect; inconclusive = small, poorly fitted or top-dose-only effect, or another doubt; inactive = no such curve, though single readings can be large; an effect the other way counts as inactive or inconclusive. % is scaled to controls: 0 for no effect and ±100 for the full control effect.

SMILES | HCMV inh | Vaccinia Venus | FMDV inh | Sm TGR block | HCV inhibitor | VACV mCherry inh
Nc1nc(NCc2ccccc2)c2[nH]cnc2n1 | · | -11.1% | · | · | · | -14.1%
O=C(NCc1ccco1)c1cc2c(s1)CSC2 | · | · | -28.7% | 17.8µM* | -8.0% | ·
COc1ccc(C(=O)Nc2ccc(C)c(S(=O)(=O)N3CCCCCC3)c2)cc1 | -65.4* | ? | 20µM* | 8.9% | 31.6µM* | ?
CN(CC1CCN(CCc2cccc(C(F)(F)F)c2)CC1)C(=O)c1ccc(F)cc1F | -26.4 | · | -7.5% | 39.8µM* | -28.5% | ·
CC(=O)c1c(C)[nH]c(C(=O)CN(C)CC(=O)Nc2ccccc2Cl)c1C | -15.0 | -10.0% | ? | · | ? | -13.8%
CCS(=O)(=O)c1ccc2oc(Nc3ccc(C(C)(C)C)cc3)nc2c1 | -14.3 | -16.3% | ? | 0.9% | ? | -8.3%
O=C1C2CCCN2C(c2ccccc2)N1c1ccc(Cl)cc1 (stereo unspecified) | -96.6* | · | 6.1% | -7.7% | 1.7% | ·
Cc1ccc(-n2ncc3c(N4CCCCCC4)ncnc32)cc1 | -99.2* | 6.0% | 20µM* | 2.3% | · | -8.2%
Cc1sc(NC(=O)CSc2n[nH]c(N)n2)c(C#N)c1C | 0.0 | -2.4% | -10.2% | · | 5.7% | ?
Cc1ccc(N(C(=O)C2CCCC2)C2C=CS(=O)(=O)C2)cc1 (stereo unspecified) | -20.7 | ? | -18.5% | 3.7% | 2.1% | ·
Cn1cnnc1Sc1nc([N+](=O)[O-])nn1C | -6.4 | · | 4.2% | 17.0% | 2.2% | ·
O=C(NCCCSc1ccccc1)c1cc(Br)ccc1O | -79.0* | · | -19.5% | 7.4% | ? | ·
Cc1ccc(CNC(=O)CC(C)S(=O)(=O)c2cc3c(cc2C)NC(=O)CO3)cc1 (stereo unspecified) | -2.4 | -8.6% | -19.0% | -1.4% | 3.0% | -6.8%
O=C(COc1ccc(Cl)cc1Cl)N/N=C1\CCCc2ccccc21 | -28.0 | -4.4% | -2.1% | 8.7% | ? | -9.9%
O=c1c2ccccc2cnn1Cc1n[nH]c(=S)n1-c1ccccc1Cl | -11.6 | -12.1% | -17.3% | -5.7% | 9.0% | -14.5%
Cc1ccc2occ(CC(=O)Nc3ccc(S(N)(=O)=O)cc3)c2c1 | 2.7 | -4.5% | -13.0% | -11.5% | · | -6.7%
COc1ccc(C(=O)OCc2nnc(-c3ccccc3)o2)cc1S(=O)(=O)N1CCOCC1 | -32.8 | 0.4% | 16.6% | -1.6% | -1.9% | -2.2%
CCCN(CCC)CC(O)Cn1cc(/C=C/C(=O)c2ccc(OC)cc2)c2ccccc21 (stereo unspecified) | 8.4 | -25.4% | -14.4% | -20.4% | · | i
Cc1noc(C)c1CSCC(=O)Nc1cc(Cl)ccc1N1CCCCC1 | -25.5 | -18.9% | 0.0% | -2.4% | 10µM* | -2.6%
O=C(Nc1ccc(NC(=O)c2cc3ccccc3o2)cc1)c1ccc2c(c1)OCCO2 | ? | -7.0% | ? | 20.1% | ? | 7.8%
CCOC(=O)[C@]12Cc3ccc(C)cc3[C@H]1N(C1CCCCC1)C(=O)c1cc(OC)ccc12 | -103.2* | ? | 28.2µM* | · | · | ?
c1ccc(-c2csc(NC3=NCCCCC3)n2)cc1 | -6.1 | -0.5% | 0.8% | -8.0% | 1.4% | i
Cc1c(NS(=O)(=O)c2ccc3c(c2)OCCO3)cccc1-c1nc2cccnc2s1 | -39.5 | -17.2% | ? | -2.7% | 12.6µM* | -17.2%
O=C1CC(c2ccc(F)cc2)c2cc3c(cc2N1)CCC3 (stereo unspecified) | 41.4 | -21.9% | -9.8% | -7.9% | ? | -12.5%
Cc1ccc(NC(=O)c2ccccc2)cc1 | 124.8 | -14.3% | 29.6% | -24.6% | 2.2% | -22.9%

Screening data as filed in PubChem.
